The text below walks through data of PubChem BioAssay (NCATS).

Records with an inconclusive call do not appear. A number with no mark means an inactive call. Active and inactive are the calls of the source. Calls come from the whole dose curve; as a rule, active = well fitted inhibition curve with a large enough effect; inconclusive = small, poorly fitted or top-dose-only effect; inactive = flat fitted curve, though single readings scatter.

The test system of this test is Zika virus NS2B-NS3 protease. As to the kind of experiment: Primary screen GU AMC qHTS for Zika virus inhibitors (AID 1347154).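 Note: 0% = no-inhibitor control and -100% = no-enzyme control; nearly all actives have a fitted effect of over 70% in size.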 Conditions: Zika NS2B-NS3 unlinked protease, AMC fluorogenic substrate; series mostly up to 54.1 µM. The source says: Avindra Nath, Ph.D., National Institute of Neurological Disorders and Stroke (NINDS), Bethesda, MD
Radhakrishnan Padmanabhan, Ph.D., Georgetown University (GU), Washington D.C.
Zika Virus causes congenital defects, including microcephaly and is associated with Guillain-Barre syndrome, eningoencephalitis and myelitis in infected adult. […] Using a target-based approach, we hope to establish a screening paradigm to uncover novel, cell-active NS2B-NS3 protease (Zika Virus) specific inhibitors from NCATS' collection of small molecules using qHTS.
Early Translation Branch (ETB)
National Center for Advancing Translational Sciences (NCATS), Rockville, MD
National Institute of Health (NIH), Bethesda, Maryland
Padmanabhan lab provided the NS2B hydrophilic domain and NS3 protease domain in a noncovalent complex used for the unlinked assay. Control compound aprotinin is obtained from Thermo Scientific (#78432; Waltham, Massachusetts). NS2B-NS3 AMC substrate (Bz-Nle-Lys-Arg-Arg-AMC; Nle-KRR-AMC) purchased from Bachem (#I-1995; Torrance, CA). Ac-VKTGKR-AMC purchased from Genscript or Bachem, Ac-FAAGKR-AMC purchased from Genscript, Ac-GLVKRR-AMC purchased from Genscript, Ac-LKKR-AMC purchased from Genscript.
GU AMC unlinked NS2B-NS3 protease qHTS protocol
Briefly, 3 microL of Zika virus unlinked NS2B-NS3 protease (25 nM for linked final concentration), in assay buffer (10 mM Tris-HCl pH 8.0 with 0.01% Tween 20) was dispensed into a 1,536-well solid-bottom black plate (Greiner Bio One, Monroe, NC). […] Plates were then read immediately on a ViewLux High-throughput CCD imager (PerkinElmer, Waltham, MA) equipped with standard UV fluorescence optics (340(30) nm excitation, 450(20) nm emission) then incubated (room temperature, protected from light) for 15 minutes (~20% conversion). The change in fluorescence intensity over the 15-minute reaction period was normalized against no-inhibitor and no-enzyme controls and the resulting percent inhibition data were fitted to a 4-parameter Hill equation. Aprotinin was used as the intraplate control.
(In general: qHTS replaces the single test concentration by a dilution series.)
Take `COC(=O)C1=C(C)NC(C)=C(C(=O)OCCN(C)Cc2ccccc2)C1c1cccc([N+](=O)[O-])c1` (stereo not given): the compound was classed as inactive.
On the same count and under the same terms, for `CO[C@@]1(NC(=O)CSCC#N)C(=O)N2C(C(=O)O)=C(CSc3nnnn3C)CS[C@@H]21` the value was “inactive”.
On the same count and under the same terms, for `CC[N+](C)(C)c1cccc(O)c1` the value was “inactive”.
The same measure, in the same setting: under `NC1=NCC2c3ccccc3Cc3ccccc3N12` (stereo not given) stands “inactive”; under `C[C@]12C=CC(=O)C=C1CC[C@H]1[C@@H]3C[C@@H](O)[C@](O)(C(=O)CO)[C@@]3(C)C[C@H](O)[C@@]12F`, “inactive”.
For the compound `FC(F)(F)c1ccccc1-n1ccnc1`, the outcome was inactive.
The same measure, in the same setting: for `NC(N)=NC(=O)Cc1c(Cl)cccc1Cl` the value was “inactive”; for `NC(=O)N1c2ccccc2C=Cc2ccccc21`, “inactive”; for `CCCCCCCC/C=C\CCCCCCCC(=O)NCc1ccc(O)c(OC)c1`, “inactive”.
For the compound `C[C@]12CCC(=O)C=C1CC[C@@H]1[C@@H]2C(=O)C[C@@]2(C)[C@H]1CC[C@]2(O)C(=O)CO`, the compound was called inactive.
As to `Cc1nc2ccccn2c(=O)c1CCN1CCC(C(=O)c2ccc(F)cc2)CC1`, the compound was called inactive.
Consider `COc1ccc(CN(CCN(C)C)c2ccccn2)cc1`, for which the call was inactive.
The same measure, in the same setting: for `CN1C[C@H](C(=O)N[C@]2(C)O[C@@]3(O)[C@@H]4CCCN4C(=O)[C@H](Cc4ccccc4)N3C2=O)C[C@@H]2c3cccc4[nH]cc(c34)C[C@H]21` the value was “inactive”; for `c1cc(CN2CCCCC2)cc(OCCCNc2nc3ccccc3s2)c1`, “inactive”; for `O=C(CCNNC(=O)c1ccncc1)NCc1ccccc1`, “inactive”.
Still for that read-out and setting: for `CC1=NS(=O)(=O)c2cc(Cl)ccc2N1` the value was “inactive”; for `CC(C)[N+](C)(CCOC(=O)C1c2ccccc2Oc2ccccc21)C(C)C`, “inactive”; for `CCN(Cc1ccncc1)C(=O)C(CO)c1ccccc1` (stereo not given), “inactive”.
Still for that read-out and setting: for `CC(=O)OC(C)C[N+](C)(C)C` (stereo not given) the value was “inactive”; for `CN/C(=C\[N+](=O)[O-])NCCSCc1ccc(CN(C)C)o1`, “inactive”.
As to `COCCc1ccc(OCC(O)CNC(C)C)cc1` (stereo not given), the call was inactive.
Still for that read-out and setting: for `CN(C)C(=O)Oc1ccc[n+](C)c1` the value was “inactive”; for `Cc1cc(C)c(/C=C2\C(=O)Nc3ccccc32)[nH]1`, “inactive”; for `CCn1ccnc1CC1COc2ccccc2O1` (stereo not given), “inactive”.
The same measure, in the same setting: for `CCN(CC)CC(=O)Nc1c(C)cccc1C` the value was “inactive”; for `CC(C)NCC(O)c1cc(O)cc(O)c1` (stereo not given), “inactive”; for `c1cnc(N2CCN(Cc3ccc4c(c3)OCO4)CC2)nc1`, “inactive”.
On to `CCCC(C(=O)OCCN(CC)CC)(c1ccccc1)c1ccccc1`, for which the compound was called inactive.
Turning to `CC(C)COCC(CN(Cc1ccccc1)c1ccccc1)N1CCCC1` (stereo not given), the call was inactive.
Still for that read-out and setting: for `CN(C)CCOC(=O)COc1ccc(Cl)cc1` the value was “inactive”.
Consider `NCCCNCCSP(=O)(O)O`, for which the activity change, negative = inhibition is -3.39% [at 6.83 µM].
On to `CC(=O)Oc1cc(C(C)C)c(OCCN(C)C)cc1C`, for which the outcome was inactive.
On the same count and under the same terms, under `O=C1CC2(CCCC2)CC(=O)N1CCCCN1CCN(c2ncccn2)CC1` stands “inactive”; under `C[N+](C)(C)CCOC(N)=O`, “inactive”; under `COC(=O)[C@H]1[C@H]2C[C@@H]3c4[nH]c5cc(OC)ccc5c4CCN3C[C@H]2C[C@@H](OC(=O)c2cc(OC)c(OC)c(OC)c2)[C@@H]1OC`, “inactive”.
Same read-out and setting: for `CCCCNc1c(C(=O)OCC)c(C)nc2c1cnn2CC` the value was “inactive”; for `CCCNC(C)C(=O)Nc1ccccc1C` (stereo not given), “inactive”.
On the same count and under the same terms, for `CN1C(=O)CC[C@H]1c1cccnc1` the value was “inactive”; for `C#CCN(C)CCCOc1ccc(Cl)cc1Cl`, “inactive”.
As for `CN(C)CCCN1c2ccccc2Sc2ccccc21`, the call was inactive.
